Data on nine compounds can be found in PubChem BioAssay (NCI).

What all share (test): NCI-60 one-dose screen, 48 h (100 = growth as untreated, 0 = no growth, -100 = all killed)
Assay [1] deals with HT29 colon. The following applies: 10 µM unless noted.
In assay [2] the test system is SNB-75 CNS. The following applies: 10 µM unless noted.
In assay [3] the test system is SNB-19 CNS. The following applies: 10 µM unless noted.
Assay [4] has as its system U251 CNS. The following applies: 10 µM unless noted.
Assay [5] concerns PC-3 prostate. The following applies: 10 µM unless noted.
Assay [6] deals with SK-MEL-5 melanoma. The following applies: 10 µM unless noted.
Assay [7] deals with UACC-62 melanoma. The following applies: 10 µM unless noted.
Assay [8] concerns LOX IMVI melanoma. The following applies: 10 µM unless noted.
For assay [9], the system named is SK-MEL-2 melanoma. The following applies: 10 µM unless noted.
In assay [10] the test system is EKVX NSCLC. The following applies: 10 µM unless noted.
For assay [11], the system named is SN12C renal. The following applies: 10 µM unless noted.
Assay [12] concerns UO-31 renal. The following applies: 10 µM unless noted.
The test system of assay [13] is TK-10 renal. The following applies: 10 µM unless noted.
Assay [14] has as its system ACHN renal. The following applies: 10 µM unless noted.
For assay [15], the system named is CAKI-1 renal. The following applies: 10 µM unless noted.
Assay [16] relates to A498 renal. The following applies: 10 µM unless noted.
For assay [17], the system named is CCRF-CEM leukemia. The following applies: 10 µM unless noted.
The subject of assay [18] is MOLT-4 leukemia. The following applies: 10 µM unless noted.
The test system of assay [19] is SR leukemia. The following applies: 10 µM unless noted.
The test system of assay [20] is SK-MEL-28 melanoma. The following applies: 10 µM.

The panel holds about 83,000 compounds, 20% with a hit somewhere; the sample as a whole holds those more often.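 96-well plates, one dose, 48 hours. Percent growth reported; active if below 10.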 A number with no mark means an inactive call. Active and inactive are the calls of the source.

As to `O=S1(=O)N(Cc2ccccc2)[C@@H](Cc2ccccc2)C2O[C@H]2[C@H](Cc2ccccc2)N1Cc1ccccc1` (stereo partly specified), the growth in assay [1] was 46.7%; in assay [2] it was 46.3%; in assay [3], 44.9%; in assay [4], 41.5%; in assay [5], 42%; in assay [6] it was 28.3%. Also, the growth in assay [7] is 40.8%; in assay [8], 19.6%; in assay [9], 84.1%; in assay [10] it was 24%; in [11], 47.8%; in assay [12] it was 68.1%. In addition, the growth in [13] is 71%; in assay [14], 41.2%; in assay [15] it was 33.8%; in assay [16], 65.4%; in assay [17], 29.5%; in [18] it was 35.4%. Moreover, the growth in [19] is 29.6%.

In the case of `CCCCc1ccc(NS(=O)(=O)c2cc3c4c(c2)CCN4C(=O)CC3)cc1`, the growth was 29.9% in assay [1]; 33.9% in assay [2]; 26.8% in assay [3]; 11% in [4]; 38.3% in [5]; 0.989% (active) in assay [6]. The growth in [7] is -28.9% (active); in [20], 40.5%; in assay [9] it was 40.8%; in assay [11], 9.46% (active); in [12] it was 5.85% (active); in [13] it was 33.8%. For the same compound, the growth in assay [14] was 15.5%; in [16] it was -27.7% (active); in [17] it was 5.87% (active); in assay [19], 3.07% (active).

Turning to `COc1cc(C2C3=C(COC3=O)N(CCO)c3cc4c(cc32)OCCO4)cc(OC)c1O` (stereo unspecified), the growth in [1] is 3.06% (active); in assay [2] it was -17.9% (active); in assay [3], 26.8%; in assay [4], 19.7%; in [5], 27.2%; in [6] it was 12.9%. Further, the growth in [7] is 33.5%; in [8], 33%; in [9], 76.5%; in [10] it was 41%; in [11] it was 39.8%; in assay [12], 60.3%. For the same compound, the growth was 47.4% in [13]; 37.2% in assay [14]; 39.8% in assay [15]; 25.5% in assay [16]; 15.5% in assay [17]; 29.7% in assay [18]. For the same compound, in [19], the growth was 23%.

As to `O=C(Nc1ccsc1C(=O)NC1CCCCC1)c1ccc(F)cc1`, the growth in assay [1] was 92.9%; in assay [2], 85.2%; in assay [3], 98.8%; in [4] it was 101%; in assay [5] it was 67.9%; in assay [6] it was 105%. Further, the growth in assay [7] was 103%; in assay [8], 97.7%; in [20], 96.4%; in assay [11], 98.3%; in [12], 94.4%; in assay [13] it was 114%. Besides, the growth in [14] was 101%; in [15], 95.6%; in assay [16], 95.5%; in assay [17], 66.6%; in [18] it was 95.6%; in assay [19] it was 79.4%.

`COc1ccccc1CNC(=O)C1c2ccccc2C(=O)N(CC(C)C)C1c1cccs1` (stereo unspecified): the growth in assay [1] was 11.9%; in [2], 67.5%; in [3], 90.6%; in assay [4], 49.7%; in assay [5], 47.8%; in assay [6], 52.2%. For the same compound, the growth is 46.4% in assay [7]; 58.1% in assay [20]; 87.2% in assay [9]; 76.6% in assay [11]; 92% in assay [12]; 75.9% in assay [13]. In addition, the growth was 54.2% in assay [14]; 53.4% in assay [15]; 42.4% in [16]; 27.1% in assay [18]; 17.3% in assay [19].

Turning to `NC1C(N)C(N)C1N` (stereo unspecified), the growth in [1] is 106%; in [2], 71.8%; in assay [3], 94.3%; in assay [4], 101%; in assay [5], 96.1%; in assay [6], 113%. The growth in [7] was 99.1%; in assay [8], 95.1%; in assay [9], 92%; in assay [10], 121%; in assay [11], 96.8%; in [12], 77.9%. Also, the growth in assay [13] is 99.1%; in assay [14], 96.8%; in [15], 101%; in assay [16], 116%; in assay [17] it was 85.1%; in assay [18], 83.7%. Also, the growth in [19] is 86.8%.

In the case of `COc1ccc(/C=C2\CCC/C(=C\c3ccc(OC)c(OC)c3)C2=O)cc1OC`, the growth in assay [1] is 1.7% (active); in assay [2] it was 0.689% (active); in [3], 37.8%; in assay [4], 12.3%; in assay [5], 40.8%; in assay [6], 5.95% (active). Moreover, the growth was -2.18% (active) in assay [7]; -35% (active) in assay [8]; 86.4% in [9]; 25.9% in [10]; 8.6% (active) in assay [11]; 19.3% in [12]. Besides, the growth in assay [13] was 7.6% (active); in [15] it was 3.35% (active); in assay [16], 35.5%; in assay [17] it was 5.72% (active); in assay [18], 6.9% (active); in assay [19] it was 14.3%.

With `CCCCC(O)(c1ccc(Cl)cc1)C(CN1CCOCC1)c1ccc(Cl)cc1` (stereo unspecified), the growth in [1] was 53.7%; in [2], 39.6%; in [3] it was 60.1%; in assay [4], 23.1%; in assay [5] it was 17.6%; in assay [6], 13.3%. For the same compound, the growth in [7] was 31.1%; in [8], 33.9%; in [20], 54.1%; in assay [11] it was 9.55% (active); in assay [12] it was 16.1%; in [13] it was 52.9%. Moreover, the growth in [14] is 33.2%; in [15], 26.5%; in [16] it was 36%; in assay [17] it was 22.3%; in [18] it was 6.34% (active); in assay [19], 5.35% (active).

Take `COCCN(C(=O)Cc1cccs1)C(C(=O)NCc1ccc(OC)cc1)c1ccc(C(C)C)cc1` (stereo unspecified): the growth in [1] is 97.2%; in assay [2], 79.7%; in [3] it was 106%; in assay [4] it was 97.1%; in assay [5], 47.5%; in assay [6], 98.2%. The growth in assay [7] was 84.8%; in assay [20], 113%; in [9], 102%; in assay [11], 89.9%; in assay [12], 82.5%; in assay [13], 115%. Further, the growth in assay [14] is 87.1%; in assay [16] it was 77.1%; in [17] it was 93.9%; in assay [18], 80.3%; in assay [19], 74.3%.
